Compound activity deposited in PubChem BioAssay by National Center for Advancing Translational Sciences (NCATS).
In the library only some 5.3% were active in any assay of this set; here they are far more common.
Tau fluor counter = counter-screen for tau fibril formation inhibitors. 280,000 compounds, 0.93% hits. AID 1463. Potency, µM (highest dose often 57.7 µM), for inactives: top-dose activity change, negative = decrease. tau K18 P301L Alexa594 fluorescence, heparin fibrillization; further: potency means the concentration at half of the fitted maximal effect; nearly all actives have a fitted effect of over 55% in size
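Human tau K18 P301L (15 uM unlabeled, 0.24 uM Alexa 594-labeled) in 100 mM sodium acetate pH 7 with 20 uM heparin, 6 hr at 37 C. ThT 30 uM added, 1 hr ambient; Alexa 594 FP and total fluorescence read at 555/632 nm.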
Tau fibril ThT = inhibitors of human tau fibril formation, thioflavin T binding; P10636; recombinant tau K18 P301L, heparin-induced fibrillization, ThT fluorescence; Potency, µM (doses to about 57.4 µM), without a hit: top-dose activity, negative = inhibition, hits mostly inhibitors; 270,000 compounds, 2.1% hits; further: potency means the concentration at half of the fitted maximal effect; nearly all actives have a fitted effect of over 55% in size
Target sequence (P10636 561-689 P618L limits assumed): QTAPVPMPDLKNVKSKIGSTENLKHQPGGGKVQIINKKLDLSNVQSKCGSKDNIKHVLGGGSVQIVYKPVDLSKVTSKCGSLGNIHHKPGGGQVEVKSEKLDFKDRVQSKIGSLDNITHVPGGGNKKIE
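Using a mix of unlabeled (15 uM) and Alexa 594-labeled (0.24 uM) tau K18 P301L, heparin-triggered fibrillization over 6 hr at 37 C was scored by ThT fluorescence.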
Sfp inh = blocks B. subtilis Sfp PPTase activity; Q9F4F7; Potency, µM, for the others: largest response in the series, negative = inhibition, most hits filed as inhibitors; Biochemical Sfp PPTase activity, qHTS; AID 1490; 310,000 compounds, 3.5% hits;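 further: the enzyme is Sfp with the accession as filed and its product quenches rhodamine fluorescence; potency means the concentration at half of the fitted maximal effect; 0% = enzyme reaction without inhibitor and -100% = no enzyme wells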
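Sfp 15 nM + cpd, 15 min RT; start w/ rhodamine-CoA 5 uM, BHQ-2-YbbR 12.5 uM (final); 50 mM Hepes pH 7.6, 10 mM MgCl2, 0.01% NP-40, 0.01% BSA; read 525/598 nm at 0 and 30 min.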
Tau FP inhib = blocks human tau fibril formation measured by polarization; K18 P301L tau heparin fibrillization, Alexa594 FP, 6 h; Potency, µM (top dose mostly 57.7 µM), for the others: at the top dose activity, negative = inhibition, most hits filed as inhibitors; P10636; 280,000 compounds, 0.39% hits; further: potency means the concentration at half of the fitted maximal effect; nearly all actives have a fitted effect of over 55% in size
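Human K18 P301L fragment (15 uM unlabeled plus 0.24 uM Alexa 594-labeled) in 100 mM sodium acetate pH 7 with compound, aggregation induced by 20 uM heparin for 6 hr at 37 C. ThT (30 uM) added for 1 hr, then Alexa 594 FP read.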
FBPA coupling cs = counter-screen for Giardia aldolase inhibitors: coupling enzyme system. coupling enzyme system counterscreen, AmpLite Red fluorescence. activity change, negative = inhibition, % at 58.2 µM, hits read low. 290,000 compounds, 0.67% hits. AID 2472; in the data active means activity change below about -30%
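Coupling enzymes only (glyceraldehyde-3-phosphate) + compound, at 57.5 uM final, 10 min RT; add substrate/coupling/AmpLite Red mix, 20 min RT; fluorescence ex 525/em 598 nm. Actives flag coupling-system interference.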
JMJD2E inh = blocks human JMJD2E demethylase activity; Potency, µM (titrated, usually from 57.1 µM), inactives show at the top dose activity change, negative = inhibition, most hits filed as inhibitors; 230,000 compounds, 1.6% hits; B2RXH2; JMJD2E catalytic domain, FDH-coupled NADH fluorescence (FDH is formaldehyde dehydrogenase);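 further: potency means the concentration at half of the fitted maximal effect; 0% = wells with enzyme and -100% = buffer wells without enzyme; nearly all actives have a fitted effect of over 50% in size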
Target sequence (B2RXH2 1-337 limits assumed): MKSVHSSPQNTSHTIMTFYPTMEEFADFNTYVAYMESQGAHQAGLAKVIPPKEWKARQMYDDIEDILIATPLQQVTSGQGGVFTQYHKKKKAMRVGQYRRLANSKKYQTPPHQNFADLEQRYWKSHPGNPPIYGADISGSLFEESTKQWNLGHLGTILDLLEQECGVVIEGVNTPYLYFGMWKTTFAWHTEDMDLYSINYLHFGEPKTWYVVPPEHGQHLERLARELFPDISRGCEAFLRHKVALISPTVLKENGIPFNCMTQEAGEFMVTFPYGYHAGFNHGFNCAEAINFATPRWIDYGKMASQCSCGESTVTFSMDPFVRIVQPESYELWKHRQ
* marks the source's active call; other numbers are inactive results; ! = not active in a repeat; [ ] = remark or other dose. Unless noted, the call rests on the fitted dose curve; in most records, active means well fitted curve in the direction sought with a large enough effect; inconclusive means small, poorly fitted or top-dose-only effect, or another doubt; inactive means no such curve, though single readings can be large; an effect the other way counts as inactive or inconclusive. Unless noted, on the % scale 0 is the no-effect control and ±100 the full control effect.

CO[C@]12C(COC(N)=O)C3=C(C(=O)C(C)=C(N)C3=O)N1CC1NC12 (some centres undefined) was read as Tau fluor counter -14.4%, Tau fibril ThT -21.4%, Sfp inh -6.3%, Tau FP inhib -8.7%, FBPA coupling cs -39.6* and JMJD2E inh inconclusive.
C#CCOc1c(Cl)cc(/C=C2/C(=O)ON=C2C)cc1OC was read as Sfp inh 56.2µM* and FBPA coupling cs 4.8.
CCCc1noc(-c2ccc(NCc3ccc(C)cc3)c([N+](=O)[O-])c2)n1 was read as Tau fluor counter 5.4%, Tau fibril ThT 2.4% and Tau FP inhib 2.5%.
For c1ccc(-c2ccccc2OCCOCCN2CCc3ccccc3C2)cc1 the results were Tau fluor counter 3.1%, Tau fibril ThT inconclusive, Sfp inh -19.9%, Tau FP inhib 9.4%, FBPA coupling cs -2.2 and JMJD2E inh -14.9%.
`O=C1c2ccccc2CC[C@H]1CNCCc1ccc(O)cc1` gave Tau fluor counter 5.1%, Tau fibril ThT inconclusive, Sfp inh inconclusive, Tau FP inhib 12.8%, FBPA coupling cs 1.5 and JMJD2E inh 16.1%.
For COc1ccc(CNc2ncnc3ccc(-c4ccc(N(C)C)cc4)cc23)c(OC)c1 the results were Sfp inh inconclusive and FBPA coupling cs -22.5.
For CC(=O)N1CCC2(CC1)OC(=O)C(C)=C2C(=O)Nc1ccccc1C(F)(F)F the results were Tau fluor counter -1.7%, Tau fibril ThT -1.3% and Tau FP inhib -3.2%.
`CCN(CC)c1ccc(N=Cc2ccc(N(CC)CC)cc2O)cc1` gave Tau fluor counter inconclusive, Tau fibril ThT inconclusive, Sfp inh inconclusive, Tau FP inhib inconclusive, FBPA coupling cs -13.5 and JMJD2E inh inconclusive.
COc1cccc(Cn2c(=O)cnc3cnc(OCc4ccccc4)nc32)c1 was read as Sfp inh -2.1% and FBPA coupling cs -0.7.
`COc1ccc(Cn2c(C(=O)O)c(CNCc3ccc(SC)cc3)c3ccc(OC)cc32)cc1` gave Tau fluor counter -13.4%, Tau fibril ThT -9.3% and Tau FP inhib 1.7%.
For O=C(Cn1cc(S(=O)(=O)Cc2cccc([N+](=O)[O-])c2)c2ccccc21)N1CCOCC1 the results were Sfp inh 3.6%.
COc1cc(/C=N/NC(=O)c2cc(-c3ccccc3)sc2N)cc(OC)c1OC was read as Tau fluor counter 12.6µM*[quencher], Sfp inh 3.2%, Tau FP inhib inconclusive, FBPA coupling cs 1.0 and JMJD2E inh inconclusive.
For O=C(COc1ccc(Cl)cc1Cl)NC(=S)N1CCCc2ccccc21 the results were Tau fluor counter -26.6%, Tau fibril ThT inconclusive, Sfp inh 56.2µM*, Tau FP inhib -12.1%, FBPA coupling cs 0.3 and JMJD2E inh 2.6%.
`Cc1cccc(NC(=S)NC2CCCC2)n1` gave Tau fluor counter 5.8%, Tau fibril ThT 10.9%, Sfp inh 10µM*, Tau FP inhib -4.9%, FBPA coupling cs -5.9 and JMJD2E inh -1.0%.
Screening CCOc1ccc(NC(=O)Cc2csc(COc3cccc(C)c3)n2)cc1 returned Tau fluor counter -5.9%, Tau fibril ThT -9.8% and Tau FP inhib -13.3%.
For Cc1[nH]c2ccccc2c1/C=N/NC(=O)c1cccc(S(=O)(=O)Nc2ccccc2Cl)c1 the results were Tau fluor counter 11.2µM*[quencher], Tau fibril ThT inconclusive, Sfp inh 8.2%, Tau FP inhib inconclusive, FBPA coupling cs -26.2 and JMJD2E inh -27.4%.
Oc1ccc2ccccc2c1/C=N/Nc1nnc(-c2ncc[nH]2)c2ccccc12 was read as Tau fluor counter 8.91µM*[quencher], Tau fibril ThT 3.98µM*, Sfp inh 10.2%, Tau FP inhib inconclusive, FBPA coupling cs -4.0 and JMJD2E inh -23.1%.
For N#CC(Cc1ccc(O)c(O)c1)C(=O)N1CCc2ccccc21 (centres undefined) the results were Tau fluor counter -10.6%, Tau fibril ThT -7.7%, Tau FP inhib 1.8% and JMJD2E inh 20µM*.
For Cc1cc(/C=C2\SC(=S)NC2=O)c(C)n1C1CC1 the results were Tau fluor counter -28.0%, Tau fibril ThT 12.6µM*, Sfp inh -29.4%, Tau FP inhib 4.9%, FBPA coupling cs 3.9 and JMJD2E inh 1.4%.
For Cc1ccc(-n2[nH]c(C)c(/C=N/Nc3ccc([N+](=O)[O-])cc3[N+](=O)[O-])c2=O)cc1C the results were Tau fluor counter 4.47µM*[quencher], Tau fibril ThT 2.24µM*, Sfp inh -7.5%, Tau FP inhib 20µM*, FBPA coupling cs 13.0 and JMJD2E inh inconclusive.
For COc1c2ccoc2c(OC(C)=O)c2oc(C)cc(=O)c12 the results were Sfp inh 12.8% and FBPA coupling cs 0.5.
For NNC(=O)c1cc(-c2ccccc2)sc1N the results were Tau fluor counter inconclusive, Tau fibril ThT 7.94µM*, Sfp inh -10.8%, Tau FP inhib 4.1%, FBPA coupling cs -1.6 and JMJD2E inh -17.6%.
For C=CCOC(=O)N[C@H](/C(C(=O)OC)=C(\C)NCc1ccccc1)c1cccc(F)c1 the results were Tau fluor counter 0.1%, Tau fibril ThT 1.9%, Sfp inh -8.6%, Tau FP inhib -1.0%, FBPA coupling cs 0.5 and JMJD2E inh -3.7%.
`COC(=O)CCC(=O)OC1(C)C(=O)C=C2C=C(C3CC3)N(CCc3c[nH]c4ccccc34)C=C2C1=O` (centres undefined) gave Tau fluor counter -6.7%[11.6 µM], Tau fibril ThT inconclusive, Sfp inh -2.4%, Tau FP inhib -0.3%[11.6 µM], FBPA coupling cs -40.4*! and JMJD2E inh inconclusive.
Screening CC(=O)N1CCC2(CC1)CCN(c1ccc(-c3ccccc3)cc1)CC2 returned Sfp inh 56.2µM* and FBPA coupling cs 2.2.
For COc1ccc(-c2noc(COc3ccc4c(c3)OCO4)n2)cc1 the results were Tau fluor counter -29.5%, Tau fibril ThT inconclusive, Sfp inh 10µM*, Tau FP inhib inconclusive, FBPA coupling cs -4.4 and JMJD2E inh 17.7%.
CC(=O)OCC1OC(C#CC2=CCCCC2)C=CC1OC(C)=O (centres undefined) was read as Tau fluor counter -9.8%[11.6 µM], Tau fibril ThT inconclusive, Sfp inh -2.4%, Tau FP inhib -18.5%[11.6 µM] and FBPA coupling cs 5.8.
